Screening data: PubChem BioAssay, Corson Lab, School of Medicine, Indiana University
Shown is part of a subset that was picked to be rich in hits.
FECH block: blocks human mitochondrial ferrochelatase activity; P22830; purified FECH, Ni-mesoporphyrin absorbance 550 nm; calls only at 10 µM (by protocol); hit rate 3.3% among 20,000; AID 1671448;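 active means enzyme reaction rate more than 3 SD below the solvent-only control wells on the same plate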;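 further: lower slope than DMSO wells means FECH inhibition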
Target sequence (P22830 whole entry, looked up): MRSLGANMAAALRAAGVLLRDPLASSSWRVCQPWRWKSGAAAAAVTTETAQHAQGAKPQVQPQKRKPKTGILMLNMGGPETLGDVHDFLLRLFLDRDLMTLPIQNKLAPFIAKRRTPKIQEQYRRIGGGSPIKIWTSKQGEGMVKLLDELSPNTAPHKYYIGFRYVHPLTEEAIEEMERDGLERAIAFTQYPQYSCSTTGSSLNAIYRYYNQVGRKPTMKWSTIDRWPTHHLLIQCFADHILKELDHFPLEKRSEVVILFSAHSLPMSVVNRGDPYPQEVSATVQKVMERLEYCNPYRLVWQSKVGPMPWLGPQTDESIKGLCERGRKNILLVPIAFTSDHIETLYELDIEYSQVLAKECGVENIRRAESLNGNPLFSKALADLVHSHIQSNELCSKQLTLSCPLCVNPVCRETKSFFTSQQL
Calls only; – = inactive; + = active, no number.

SMILES	FECH block
CCCCCNC(=O)C1CCC(Cn2c(=O)c3sccc3n(CC(=O)NC(C)C)c2=O)CC1 (centres undefined)	–
O=C1COc2ccccc2N1CCc1n[nH]c(CCc2ccccc2)n1	–
Cc1ccc(C2=CC(c3ccc(Cl)cc3)n3nc(NC(=O)CCc4ccccc4)nc3N2)cc1 (centres undefined)	–
CCc1c(C)nc2ncnn2c1Sc1ccccc1NC(=O)Nc1ccc(C)cc1	–
O=C(c1ncc[nH]1)N1CCCCC1CCc1cccc(O)c1 (centres undefined)	–
Cc1cccc(Cn2c(CNS(=O)(=O)c3ccc(F)cc3)nc3cccnc32)c1	–
Cc1ccccc1S(=O)(=O)NCc1nc2cccnc2n1CC(C)C	–
CC(=O)Nc1cccc(-c2ccc3[nH]ncc3c2)c1	–
CNC(=O)c1ccc(Cn2c(=O)c3cc(OC)c(OC)cc3n(CC(=O)N3CCCCC3C)c2=O)cc1 (centres undefined)	–
Nc1nnc(CCCNC(=O)CN2CCOc3ccccc3C2)s1	–
Cc1ccc(Oc2ncccc2CNC(=O)C2Cc3ccccc3C(=O)N2)cn1 (centres undefined)	–
CNC(=O)C(C)N(C)C(=O)CNS(=O)(=O)c1ccc(F)c(C)c1 (centres undefined)	–
CCOc1ccc(NC(=O)CN2CCCN(Cc3ccc(F)cc3)S2(=O)=O)cc1	+
Cc1cc(Nc2cc(F)cc(F)c2)n2nc(-c3cccnc3)nc2n1	–
CCOC(=O)c1cc2n(n1)CC(C)(C(=O)NCCC(C)C)N(Cc1ccc(F)cc1)C2=O (centres undefined)	–
COc1ccc(-c2ccc3nc(CO)[nH]c3c2)cc1Cl	–
Cc1ccc(Cl)c(CN2CCC(Cc3nnc(CO)n3C)CC2)c1F	+
Cc1ccc(C(=O)N(Cc2nc3nc(C)cc(C)n3n2)c2cccc(Cl)c2)cc1	–
Cc1cccc(NCc2cc(=O)n3[nH]c(NCc4ccc(F)cc4)nc3n2)c1C	–
O=C(Nc1nc2n(n1)C(c1c(F)cccc1Cl)C=C(c1ccc(Cl)cc1)N2)c1cccnc1 (centres undefined)	+
CC(=O)Nc1ccc(-c2nc(-c3ccc4c(c3)Sc3ccccc3C(=O)N4C)no2)cc1	–
CN(CCc1ccccn1)c1ncccc1CNC(=O)c1ccc2nc[nH]c2c1	–
Cc1ccccc1-c1noc(-c2cn(CC3CCCO3)nn2)n1 (centres undefined)	–
Cc1cc2n(n1)CCC(=O)N2Cc1ccc(C(=O)Nc2cccc(C)c2C)cc1	–
CCc1c(C)nn(CCNC(=O)c2cnn3ccn(C)c23)c1C	–
SMILES	FECH block
Cc1ccc(Nc2cc(C)nc(Nc3ccc(NC(=O)C4CCCCC4)cc3)n2)cc1	–
COc1ccc(NC(=O)CN2CCCN(Cc3ccc(Cl)cc3)S2(=O)=O)cc1Cl	+
Cc1cccc(OCC(=O)Nc2cc(C)nn2-c2ncnc3c2cnn3-c2cccc(C)c2C)c1	–
CN(Cc1cnn(C)c1)C(=O)c1cc(COc2cccc3cccnc23)on1	–
CCc1c(C)nc2ncnn2c1Sc1ccc(NC(=O)Nc2ccc(OC)cc2OC)cc1	+
Cc1cccc(NCc2nc3nc4c(c(=O)n3[nH]2)CCC4)c1C	+
Cc1cccc(C)c1OCC(C)NCC(=O)Nc1cnccn1 (centres undefined)	–
COCc1cc(CN(C)c2cc(C(C)C)nc(C)n2)[nH]n1	–
Cc1ccc(N2C(=O)CCS2(=O)=O)cc1S(=O)(=O)Nc1ccccc1	+
CCc1c(C)nc2ncnn2c1Sc1ccc(NC(=O)C2CC2)cc1	–
Cc1cc(C(F)F)n2nc(C(=O)N3CCCC3c3ccc(Cl)cc3)nc2n1 (centres undefined)	–
CCCc1cc(=O)n2[nH]c(CNc3ccccc3Cl)nc2n1	–
COc1cc(OC)c(NC(=O)CN2CCCN(Cc3cc(C)ccc3C)S2(=O)=O)cc1Cl	+
COc1ccc(-c2cc(C(=O)Nc3ccc(S(N)(=O)=O)cc3)no2)cc1	+
CC(=O)Nc1ccc(NC(=O)CN2C(=O)CN(C)C(=O)c3ccccc32)cc1	–
CCc1ccccc1NCc1cc(=O)n2[nH]c(NCc3ccccc3)nc2n1	–
Cc1ccc(S(=O)(=O)NCc2nc3cccnc3n2Cc2ccccc2)cc1	–
COCCNC(=O)N1CCN(c2cc(-c3ccc(OC)cc3)ncn2)CC1	–
CSc1ccccc1NC(=O)CN1c2ccc(C(C)C)cc2-c2ccccc2S1(=O)=O	–
COc1cccc(C(=O)Nc2cccc(OCc3cc(=O)n4cc(Cl)ccc4n3)c2)c1	–
CCOC(=O)c1nc(NCc2ccc(OC)cc2)c2oc3ccccc3c2n1	–
O=C1CCS(=O)(=O)N1c1ccc(S(=O)(=O)NC2CC2)cc1	+
COc1ccc(CNc2nc3nc(CNc4ccccc4F)cc(=O)n3[nH]2)cc1	–
COc1ccc(CNS(=O)(=O)c2cc(N3C(=O)CCS3(=O)=O)ccc2C)cc1OC	+
O=C1NCC(CN2CCOc3c(O)cc(-c4cccc(Cl)c4)cc3C2)O1 (centres undefined)	–
CC(C)c1nnsc1CNC(=O)C(C)n1cnc2ccccc21 (centres undefined)	–
COc1ccc(CNc2nc3nc(CNc4ccc(OC)cc4)cc(=O)n3[nH]2)cc1	–
O=c1c2c(nc3nc(CNc4ccccc4Cl)[nH]n13)CCC2	–
C#CCN(Cc1ccco1)C(=O)C1CC(=O)Nc2ccc(F)cc21 (centres undefined)	–
Cc1cccc(CN2C(=O)c3oc4ccccc4c3OCC2(C)C(=O)NC2CCCC2)c1 (centres undefined)	–
